According to PubChem BioAssay (Tox21):
Records with an inconclusive call do not appear. Entries that show only a call come without a potency. The source holds several records for some structures; these can differ, active in one and inactive in another. Active and inactive are the calls of the source. Unless noted, the call rests on the fitted dose curve.

Key:
[1] = qHTS assay to identify small molecule agonists of the vitamin D receptor (VDR) signaling pathway - cell viability counter screen (AID 743224; active means well fitted curve in the direction sought with a large enough effect in the repeat runs; an effect the other way counts as inactive or inconclusive; further: nearly all actives have a fitted effect of over 50% in size); conditions: VDR-bla HEK293T viability, CellTiter-Glo luminescence, 16 h; series mostly up to 62.6 µM
How it was run: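 Plated VDR-bla cells (4 h, 37C) received compound, incubated 16 h, then LiveBLAzer substrate 2 h RT; CellTiter-Glo added afterwards, luminescence read at 30 min.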

[2] = qHTS assay to identify small molecule agonists of the NFkB signaling pathway (AID 1159509; active means well fitted curve in the direction sought with a large enough effect in the signal ratio in the repeat runs, not every such curve was filed as active; the % refers to the signal ratio); conditions: NFkB-bla ME-180 cells, beta-lactamase FRET ratio, 5 h; series mostly up to 61 µM
How it was run: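 ME-180 NFkB-bla, 2,000 cells/well, overnight plating; cpd pinned in DMSO, 5 h 37 C; B/G FRET substrate 1.5 h RT; ex 405, em 460/530 nm.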

[3] = qHTS assay to identify small molecule agonists of the NFkB signaling pathway - cell viability counter screen (AID 1159515); conditions: NFkB-bla ME-180 viability, CellTiter-Glo luminescence, 5 h; series mostly up to 61 µM; further: nearly all actives have a fitted effect of over 55% in size
How it was run: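 Using the same wells as the NFkB reporter read, ME-180 NFkB-bla cells given compounds for 5 hr were assessed for viability via CellTiter-Glo, with luminescence taken after a 30 min room-temperature incubation.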

[4] = qHTS assay to identify small molecule agonists of the endoplasmic reticulum stress response signaling pathway (AID 1159516; active means well fitted activation curve with a large enough effect in the signal ratio in the repeat runs, not every such curve was filed as active; the % refers to the signal ratio); conditions: ESRE-bla HeLa, ER stress beta-lactamase reporter, 5 h; series mostly up to 61 µM
How it was run: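 An ESRE-bla HeLa cell assay: compounds were pin-transferred from DMSO onto overnight-plated cells and left 5 hr at 37 C. Substrate was then loaded for 2 hr at room temperature before reading fluorescence at 460 nm and 530 nm.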

[5] = qHTS assay to identify small molecule agonists of the endoplasmic reticulum stress response signaling pathway - cell viability counter screen (AID 1159517); conditions: ESRE-bla HeLa viability, CellTiter-Glo luminescence, 5 h; series mostly up to 61 µM;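 further: HeLa cells carrying an ER stress response element beta-lactamase reporter; nearly all actives have a fitted effect of over 50% in size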
How it was run: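 HeLa cells carrying an ESRE-driven beta-lactamase reporter receive compound for 5 hr at 37 C. Cell viability is then gauged with CellTiter-Glo by luminescence, 30 min at room temperature.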

[6] = qHTS assay to identify small molecule antagonists of the retinoid-related orphan receptor gamma (ROR-gamma) signaling pathway - cell viability counter screen (AID 1159520; active means well fitted curve in the direction sought with a large enough effect in the repeat runs; an effect the other way counts as inactive or inconclusive; further: nearly all actives have a fitted effect of over 50% in size); conditions: Tet-on RORgamma CHO cells viability, ATP luminescence, 16 h; series mostly up to 92.4 µM
How it was run: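 Cytotoxicity was read from cellular ATP (CellTiter-Glo luminescence) after 16 hr at 37 C with 1 uM doxycycline induction. The inducer was added 2 hr after compound transfer to Tet-on ROR gamma CHO cells.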

[7] = molecular target: Nuclear receptor ROR-gamma (Homo sapiens) (UniProt P51449); test: qHTS assay to identify small molecule antagonists of the retinoid-related orphan receptor gamma (ROR-gamma) signaling pathway (AID 1159521; active means well fitted curve in the direction sought with a large enough effect in the repeat runs; an effect the other way counts as inactive or inconclusive; further: nearly all actives have a fitted effect of over 50% in size; further: potency means the concentration at half of the fitted maximal effect); conditions: Tet-on RORgamma CHO cells, RORE-luciferase, 16 h; series mostly up to 92.4 µM
How it was run: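 Antagonist read-out: drop in luminescence (ONE-Glo) from an RORE-LUC reporter in CHO cells with doxycycline-inducible ROR-gamma; 2 hr compound pretreatment, 1 uM doxycycline, 16 hr incubation at 37 C.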

[8] = qHTS assay to identify small molecule agonists of the AP-1 signaling pathway - cell viability counter screen (AID 1159525); conditions: ME-180 AP-1-bla cells viability, ATP luminescence, 5 h; series mostly up to 76.8 µM; further: nearly all actives have a fitted effect of over 55% in size
How it was run: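 Luminescent ATP readout (Cell Titer Glo, 30 min RT), normalised to DMSO and tetra n-octyl ammonium bromide controls. Cells were ME-180 AP-1-bla in 0.5% dialyzed FBS Opti-MEM, with a 5 h, 37 °C compound exposure.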

[9] = qHTS assay to identify small molecule agonists of the AP-1 signaling pathway (AID 1159526); conditions: ME-180 (cervical carcinoma) AP-1-bla reporter, beta-lactamase FRET ratio, 5 h; series mostly up to 76.8 µM
[10] = qHTS assay to identify small molecule antagonists of the vitamin D receptor (VDR) signaling pathway - cell viability counter screen (AID 743225; active means well fitted curve in the direction sought with a large enough effect in the repeat runs; an effect the other way counts as inactive or inconclusive; further: nearly all actives have a fitted effect of over 50% in size); conditions: VDR-bla HEK293T viability, CellTiter-Glo luminescence, 16 h; series mostly up to 61 µM
How it was run: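 Cytotoxicity counter screen read by CellTiter-Glo luminescence (30 min, room temperature) in the same wells as the VDR-bla antagonist readout. HEK 293T VDR-UAS-bla cells had 16 h at 37C with compound and 3 nM (final) 1-alpha,25-dihydroxyvitamin D3, then 2 h with FRET substrate.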

| Structure (SMILES) | Potency [1] | outcome [2] | Potency [3] | Potency [4] | Potency [5] | Potency [6] | Potency [7] | Potency [8] | outcome [9] | Potency [10] |
| --- | --- | --- | --- | --- | --- | --- | --- | --- | --- | --- |
| CCC(C)OC(=O)c1ccc(O)cc1 (configuration not stated) | inactive | inactive | inactive | inactive | inactive | inactive | inactive | inactive | inactive |  |
| CC(=O)CC/C=C(\C)CCC=C(C)C | inactive | inactive | inactive | inactive | inactive | inactive | inactive | inactive | inactive | inactive |
| OC(CCl)CCl | inactive | inactive | inactive | inactive | inactive | inactive | inactive | inactive | inactive |  |
| CC(C)(C)NC(=O)[C@H]1CC[C@H]2[C@@H]3CC[C@H]4NC(=O)C=C[C@]4(C)[C@H]3CC[C@]12C | inactive | inactive | inactive | inactive | inactive | inactive | inactive | inactive | inactive | inactive |
| CC(C(=O)O)c1cccc(C(=O)c2ccccc2)c1 (configuration not stated) | inactive | inactive | inactive | inactive | inactive | inactive | inactive | inactive | inactive | inactive |
| C=CC(C)(CCC=C(C)C)OC(C)=O (configuration not stated) | inactive | inactive | inactive | inactive | inactive | inactive | inactive | inactive | inactive |  |
| Cc1cccc(N(C)C(=S)Oc2ccc3ccccc3c2)c1 | inactive | inactive | inactive | inactive | inactive | inactive | inactive | inactive | inactive |  |
| C/C=C/C(=O)O | inactive | inactive | inactive | inactive | inactive | inactive | inactive | inactive | inactive |  |
| O=C(c1ccccc1)c1ccc(O)cc1O | inactive | inactive | inactive | inactive | inactive | inactive | 55.5 µM (active) and inactive | inactive | inactive |  |
| CC(C)CC(C)(O)C#CC(C)(O)CC(C)C (configuration not stated) | inactive | inactive | inactive | inactive | inactive | inactive | inactive | inactive | inactive |  |
| O=C(c1ccccc1)c1ccccc1O | inactive | inactive | inactive | inactive | inactive | inactive | inactive | inactive | inactive |  |
| CN(C)c1nc(N(C)C)nc(N(C)C)n1 | inactive | inactive | inactive | inactive | inactive | inactive | inactive | inactive | inactive |  |
| Cc1cccc(C(=O)O)c1 | inactive | inactive | inactive | inactive | inactive | inactive | inactive | inactive | inactive | inactive |
| CC(=O)C1(C)CC2=C(CCCC2(C)C)CC1C (configuration not stated) | inactive | inactive | inactive | inactive | inactive | inactive | inactive | inactive | inactive |  |
| C=C(C)C(=O)OCCOC(=O)C(=C)C | inactive | inactive | inactive | inactive | inactive | inactive | inactive | inactive | inactive |  |
| CC1=CC2C3CC(C=C3C)C2C1 (configuration not stated) | inactive | inactive | inactive | inactive | inactive | inactive | inactive | inactive | inactive |  |
| Cc1c(OCC(F)(F)F)ccnc1CS(=O)c1nc2ccccc2[nH]1 (configuration not stated) | inactive | inactive | inactive | inactive | inactive | inactive | inactive | inactive | inactive |  |
| CCCCC(CC)COC(=O)c1ccc(N(C)C)cc1 (configuration not stated) | inactive | inactive | inactive | inactive | inactive | inactive | inactive | inactive | inactive |  |
| C[C@]12CC[C@H]3[C@@H](CCC4=CC(=O)CC[C@@]43C)[C@@H]1CC[C@@H]2C(=O)CO | inactive | inactive | inactive | inactive | inactive | inactive | 27.3 µM (active) | inactive | inactive | inactive |
| O=Cc1ccccc1O | inactive | inactive | inactive | inactive | inactive | inactive | inactive | inactive | inactive |  |
| C[Si](C)(C)O[Si](C)(C)C | inactive | inactive | inactive | inactive | inactive | inactive | inactive | inactive | inactive |  |
| CC(CCC(=O)O)(c1ccc(O)cc1)c1ccc(O)cc1 | inactive | inactive | inactive | inactive | inactive | inactive | inactive | inactive | inactive | inactive |
| Clc1nc(Cl)c(Cl)c(Cl)c1Cl | inactive | inactive | inactive | inactive | inactive | inactive | inactive | inactive | inactive |  |
| Nc1ccc(S(=O)(=O)Nc2cnc3ccccc3n2)cc1 | inactive | inactive | inactive | inactive | inactive | inactive | inactive | inactive | inactive |  |
